In PubChem BioAssay AID504329 (Southern Research Specialized Biocontainment Screening …, 2011) one finds inhibition data, which are given here for 64 compounds.

The campaign covered roughly 340,000 compounds. About 1,000 (0.29%) were called active. No stated cut-off is given here; in the data, inconclusive means inhibition above about 27% without an active follow-up result; inactive means below that. Not all results are given here. Measured potencies and affinities stand elsewhere.

This assay is described as follows: NS1A inhibition, H1N1 influenza, cell based functional assay (AID 504329). Particulars: percent inhibition, at 12.5 µM, hits give high values.
With `O=C(CP(=O)(O)CC(=O)c1ccccc1)c1ccccc1`, the inhibition (as a rule, the relative decrease from the control value, in per cent) was 5.59% (inactive). For the compound `O=C1c2cccnc2C(=O)N1CNc1ccc(Cl)cc1`, the inhibition is 3.28% (inactive). Consider `COc1cccc(C(=O)NCCS(=O)(=O)NCc2cccnc2)c1`, for which the inhibition was -2.08% (inactive).

For the compound `CC(C)CCNC(=O)C(CC(C)C)N(Cc1ccc2c(c1)OCO2)C(=O)c1snc(C(N)=O)c1N` (centres undefined), the inhibition is 6.77% (inactive). For the compound `C=CCC1(C#N)C(SC)=NC2=C(C(=O)CC(C)(C)C2)C1c1ccc(Br)cc1` (centres undefined), the inhibition was -5.14% (inactive). `O=C(CN1C(=O)COc2ccccc21)Nc1ccccc1F`: the inhibition was 2.27% (inactive). In the case of `O=C(CN1C(=O)COc2ccccc21)Nc1ccc2c(c1)OCCO2`, the inhibition is 0.43% (inactive). To `CCOC(=O)c1c(NC(=O)COC(=O)c2ccccn2)sc(C(=O)N(C)C)c1C` belongs -8.42% (inactive); to `CCOC(=O)c1sc(NC(=O)CNCc2cccnc2)c(C(=O)OCC)c1C`, -2.69% (inactive); to `COCCN(C(=O)c1csnn1)C(C(=O)NC1CCCCC1)c1ccccc1F` (centres undefined), -4.23% (inactive). As for `CCCSc1ccc([C@H]2N[C@@](C)(C(=O)OC)[C@H]3C(=O)N(C)C(=O)[C@@H]23)cc1`, the inhibition is 6.02% (inactive).

On to `COC(=O)c1cc2cc(NS(=O)(=O)c3ccc(C)cc3)ccc2s1`, for which the inhibition is -3.1% (inactive). In the case of `Oc1[nH]c2ccc(Br)cc2c1N=NC(=S)Nc1ccc(F)cc1`, the inhibition was -7.69% (inactive).

Regarding `O=C(N=Nc1c(O)[nH]c2ccccc12)c1ccc(CN2CCOCC2)cc1`, the inhibition was 7.41% (inactive). Take `NC(=S)N=Nc1c(O)[nH]c2ccccc12`: the inhibition is 14.1% (inactive). For `N=C(N)N=Nc1c(O)[nH]c2ccc(Br)cc12`, the inhibition is -0.68% (inactive). Consider `Cc1ccc(N(CC(=O)NC2CCCCC2)C(=O)CNC(=O)c2ccco2)cc1C`, for which the inhibition is 7.87% (inactive).

In the case of `CC(C)c1ccc(C(=O)OCC(=O)NC2CCCC2)cc1`, the inhibition was 1.66% (inactive).

Regarding `CCOc1ccc(N2CC(O)(c3cccs3)[N+]3=C2CCCC3)cc1` (centres undefined), the inhibition was 2.37% (inactive). For the compound `COc1ccccc1C(=O)NC(CCSC)C(=O)NCc1ccncc1` (centres undefined), the inhibition was -4.75% (inactive).

As to `CCc1cc2c(=O)oc(-c3ccc(F)cc3)nc2s1`, the inhibition is -6.8% (inactive).

Turning to `COC(=O)C1CC2=C(CCC2=O)N(c2ccccc2)C1=O` (centres undefined), the inhibition was -7.88% (inactive). Consider `Cc1ccc(S(=O)(=O)N(C)C)cc1NC(=O)COC(=O)/C(=C/c1ccc(F)cc1)c1cccs1`, for which the inhibition was -0.58% (inactive). Regarding `O=C1Nc2ccccc2C1=O`, the inhibition was 0.1% (inactive). Consider `O=C1/C(=C/c2ccccc2)Nc2ccccc21`, for which the inhibition was 14.7% (inactive). For `O=C(COC(=O)CN1C(=O)COc2ccccc21)NCc1ccc(F)cc1`, the inhibition is -6.84% (inactive). Take `COc1ccc(CN(C)CC(=O)Nc2sc3c(c2C#N)CCC3)c(OC)c1`: the inhibition is -1.01% (inactive). With `CCc1ccc(NSc2ccccc2[N+](=O)[O-])cc1`, the inhibition is 28.4% (inactive). As to `O=[N+]([O-])c1nn(-c2ccccc2)[n+]([O-])c1N1CCN(c2ccccc2F)CC1`, the inhibition is 2.62% (inactive).

Take `CC(=O)c1ccc(NC(=S)Nc2ccc(Br)c(Cl)c2)cc1`: the inhibition is -4.9% (inactive). Consider `CC(=O)N(C)c1ccc(N=C2C(=O)Nc3ccccc32)cc1`, for which the inhibition is 3.21% (inactive). On to `Cc1ccc(N=C2C(=O)Nc3ccccc32)cc1`, for which the inhibition was -4.95% (inactive). With `C=CCn1c(SCC(=O)N(C)C)nc2cc(C(=O)O)ccc2c1=O`, the inhibition was -7.19% (inactive). Consider `C=CCn1c(Sc2ccccc2)nc2c1c(=O)[nH]c(=O)n2C`, for which the inhibition is -6.06% (inactive).

In the case of `COc1ccc([C@H]2CC(=O)C=C(c3ccc(O)cc3)C2)cc1OC`, the inhibition was -4.89% (inactive). Take `CN(C)c1ccc(C(=O)NN2C(=O)c3ccccc3C2=O)cc1`: the inhibition is -1.57% (inactive). Regarding `CN(C)c1ccc(/C=N/N2C(=O)c3ccccc3C2=O)cc1`, the inhibition is -9.49% (inactive). On to `CCc1ccc(-c2cc(C)no2)cc1S(=O)(=O)Nc1cc(C)on1`, for which the inhibition is 1.29% (inactive).

Regarding `Cc1ccccc1-c1nc(CS(=O)CC(=O)NCCN2CCOCC2)c(C)o1` (centres undefined), the inhibition was -1.58% (inactive). In the case of `CC(C)(C)C1=CC(O)(c2ccccc2)C=C(C(C)(C)C)C1=O`, the inhibition was -2.37% (inactive). As to `Nc1ccccc1N=Nc1ccccc1N`, the inhibition was 18.4% (inactive).

On to `COc1cccc(NC(=O)COC(=O)c2ccco2)c1`, for which the inhibition is 7.2% (inactive). For `CCOc1cccc(CNCCCSc2ncccn2)c1` the value was 1.33% (inactive); for `O=C(O)c1cccc2cccc(-c3c4ccc(=O)c(O)c-4oc4c(O)c(O)ccc34)c12`, 13% (inactive). With `O=C1c2ccccc2C(=O)c2c1ccc(O)c2O`, the inhibition is 17.2% (inactive). For `Cc1ccc(OCCNC(=O)C2CC(=O)N(Cc3ccccc3)C2)cc1` (centres undefined) the value was 4.88% (inactive). As for `CC1CCN(S(=O)(=O)c2ccccc2[N+](=O)[O-])CC1`, the inhibition is 16.9% (inactive). `CC1CCN(CC(O)COc2ccc(-c3ccccc3)cc2)CC1` (centres undefined): the inhibition was 19.9% (inactive). For `Cc1nn(-c2cc(N3CCCCC3)ccc2N)c(=O)c2ccccc12`, the inhibition was 2.92% (inactive).

As for `CN1CCN(c2ccc(N)c(N3CCN(C)CC3)c2)CC1`, the inhibition was 17.9% (inactive). For `O=C(C[C@@H]1C/C=C\C[C@@H](Cc2ccc(F)cc2)C(=O)OCCNC1=O)NCCO` the value was 0.47% (inactive). In the case of `O=C1Nc2ccc(Br)cc2C12OCCO2`, the inhibition was -14.6% (inactive). `CCOc1ccc(C(=O)NCc2ccc3c(c2)OCO3)cc1OCC`: the inhibition is -1.8% (inactive). For `O=C(COC(=O)c1ccc[nH]c1=O)NC1CCCCCCC1`, the inhibition was -1.92% (inactive). To `Cc1ccc(/C=N/Nc2ccc3c(C(F)(F)F)cc(C(F)(F)F)nc3n2)cc1` belongs -11.1% (inactive); to `N#CC(c1cccc(Cl)c1)c1ccc2c(C(F)(F)F)cc(C(F)(F)F)nc2n1` (centres undefined), 20.9% (inactive). Consider `FC(F)(F)c1cc(C(F)(F)F)c2ccc(Oc3ccccc3)nc2n1`, for which the inhibition is -1.17% (inactive).

As to `N#CC(c1ccc(Cl)cc1)c1ccc2c(C(F)(F)F)cc(C(F)(F)F)nc2n1` (centres undefined), the inhibition was 21.3% (inactive). For `O=C(C1=C[C@H](c2ccc3c(c2)OCO3)C[C@H](OCCCCO)O1)N1CCOCC1`, the inhibition was -1.7% (inactive).

Turning to `O=C(c1cc2cc(F)ccc2[nH]1)N1CCCC(Nc2ccc(F)cc2)C1` (centres undefined), the inhibition is 9.28% (inactive).

`CCc1ccc(S(=O)(=O)/N=C2\C=C(Nc3ccc(C(=O)O)cc3)C(=O)c3ccccc32)cc1`: the inhibition is 25.1% (inactive). In the case of `CC(C)(C)c1ccc(S(=O)(=O)/N=C2\C=C(NS(=O)(=O)c3ccccc3)C(=O)c3ccccc32)cc1`, the inhibition was 11.3% (inactive). As to `CC(C)c1ccc(S(=O)(=O)/N=C2\C=C(NS(=O)(=O)c3ccccc3)C(=O)c3ccccc32)cc1`, the inhibition was 14.3% (inactive). Take `CCc1ccc(S(=O)(=O)/N=C2\C=C(NS(=O)(=O)c3ccccc3)C(=O)c3ccccc32)cc1`: the inhibition was 11.2% (inactive).
